“And” between values parts separate entries of the source, which are not always exact repeats. Identical values can stand only once. Inconclusive results are not listed. Values without a mark were called inactive. The source made the active and inactive calls. The call rests on the fitted dose curve; in most records, active means well fitted curve in the direction sought with a large enough effect; inconclusive means small, poorly fitted or top-dose-only effect, or another doubt; inactive means no such curve, though single readings can be large; an effect the other way counts as inactive or inconclusive.
Columns and labels:
[1] = Viability qHTS for spleen associated tyrosine kinase inhibitor (SYKi) naive MV4-11 cells (AID 1963823); conditions: MV4-11 AML viability, CellTiter-Glo luminescence, 72 h; series mostly up to 45 µM; further: nearly all actives have a fitted effect of over 40% in size
Summary of the method: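 Read-out: CellTiter-Glo luminescence. Exposure: 72 hr, 37 C, 5% CO2, 95% humidity. Cells: MV4-11 without SYK inhibitor history, 500/well, qHTS format.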

[2] = Viability qHTS for spleen associated tyrosine kinase inhibitor (SYKi) drug resistant MV4-11 cells (AID 1963824); conditions: SYKi-resistant MV4-11 viability, CellTiter-Glo, 72 h; series mostly up to 45 µM; further: nearly all actives have a fitted effect of over 35% in size
Summary of the method: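 CellTiter-Glo luminescence, read 10 min after reagent addition, reports viability after a 72 hr compound exposure. Cells are an MV4-11 line made resistant to SYK inhibition, seeded at 500 per well onto compound-containing plates.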

[3] = Quantitative highthroughput screen to assess conditional lethalithy of NOMO1 cells grown in RPMI1640 with untreated serum (RPMI+s) (AID 1963876); conditions: NOMO1 AML cells in RPMI+serum, CellTiter-Glo viability, 48 h; series mostly up to 45.8 µM; further: nearly all actives have a fitted effect of over 35% in size;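 on Viability: 100% = DMSO wells and 0% = empty wells without cells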
Summary of the method: (§1)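 Each medium arm—HPLM with 10% dialyzed FBS, or RPMI1640 with 5 mM glucose and 10% untreated or dialyzed FBS—was screened against an 11-point, 3-fold compound titration for 48 h at 37 °C, with CellTiter-Glo luminescence as endpoint.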

[4] = Quantitative highthroughput screen to assess conditional lethalithy of NOMO1 cells grown in RPMI1640 with dialyzed fetal bovine serum (RPMI+ds) (AID 1963877); conditions: NOMO1 in RPMI+dialyzed FBS viability, ATP luminescence, 48 h; series mostly up to 45.8 µM; further: nearly all actives have a fitted effect of over 30% in size;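 on Viability: 100% = DMSO control wells and 0% = empty wells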
Summary of the method: as §1

[5] = Quantitative highthroughput screen to assess conditional lethalithy of NOMO1 cells grown in Human Plasma-Like Medium with dialyzed fetal bovine serum (HPLM+ds) (AID 1963878); conditions: NOMO1 AML cells in HPLM+ds, CellTiter-Glo viability, 48 h; series mostly up to 45.8 µM; further: nearly all actives have a fitted effect of over 35% in size;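 on Viability: 100% = DMSO wells and 0% = empty wells on each plate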
Summary of the method: as §1

[6] = Quantitative highthroughput screen to assess conditional lethalithy of P12 Ichikawa cells grown in Human Plasma-Like Medium with dialyzed fetal bovine serum (HPLM+ds) (AID 1963879); conditions: ATP luminescence, 48 h; Potency: viability; series mostly up to 45.8 µM; further: nearly all actives have a fitted effect of over 35% in size
Summary of the method: as §1

[7] = Quantitative highthroughput screen to assess conditional lethalithy of P12 Ichikawa cells grown in RPMI1640 with dialyzed fetal bovine serum (RPMI+ds) (AID 1963880); conditions: ATP luminescence, 48 h; Potency: P12-Ichikawa viability; series mostly up to 45.8 µM; further: nearly all actives have a fitted effect of over 35% in size;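 on Viability: 100% = DMSO wells and 0% = empty wells on each plate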
Summary of the method: as §1

[8] = Quantitative highthroughput screen to assess conditional lethalithy of P12 Ichikawa cells grown in RPMI1640 with untreated serum (RPMI+s) (AID 1963881); conditions: ATP luminescence, 48 h; Potency: viability; series mostly up to 45.8 µM; further: nearly all actives have a fitted effect of over 35% in size;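 on Viability: 100% = DMSO wells and 0% = empty wells without cells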
Summary of the method: as §1

[9] = Quantitative highthroughput screen to assess conditional lethalithy of SEM cells grown in Human Plasma-Like Medium with dialyzed fetal bovine serum (HPLM+ds) (AID 1963882); conditions: SEM B-ALL cells in HPLM+ds, CellTiter-Glo viability, 48 h; series mostly up to 45.8 µM; further: nearly all actives have a fitted effect of over 35% in size
Summary of the method: as §1

[10] = Quantitative highthroughput screen to assess conditional lethalithy of SEM cells grown in RPMI1640 with unreated serum (RPMI+s) (AID 1963883); conditions: SEM B-ALL cells, CellTiter-Glo viability, 48 h; series mostly up to 45.8 µM; further: nearly all actives have a fitted effect of over 35% in size;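 on Viability: 100% = DMSO wells and 0% = empty wells without cells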
Summary of the method: as §1

[11] = Cellular viability qHTS for adrenocortical cancer (ACC) cell line SW-13 (AID 1963989); conditions: SW-13 ACC cells viability, CellTiter-Glo, 48 h; activity (max response): hits give low values; further: nearly all actives have a fitted effect of over 65% in size;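 on activity (max response): cells grown in serum-free medium with ITS supplement; on the % scale 0 is the no-effect control and ±100 the full control effect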
Summary of the method: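 Here, serum-free SW-13 cultures were dosed up to 46 uM. Following 48 h, ATP-dependent luminescence (CellTiter-Glo) reported viable cells, and logistic modeling produced IC50 values.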

[12] = Quantitative highthroughput screen to assess conditional lethalithy of SEM cells grown in RPMI1640 with dialyzed fetal bovine serum (RPMI+ds) (AID 1963884); conditions: SEM B-ALL cells, RPMI+dialyzed FBS, CellTiter-Glo viability, 48 h; series mostly up to 45.8 µM; further: nearly all actives have a fitted effect of over 35% in size;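 on Viability: 100% = DMSO control wells and 0% = empty wells without cells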
Summary of the method: as §1

[13] = Cellular viability qHTS for adrenocortical cancer (ACC) cell line NCI-H295R (AID 1963990); conditions: CellTiter-Glo ATP luminescence, 48 h; series mostly up to 46.1 µM; further: nearly all actives have a fitted effect of over 60% in size
Summary of the method: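 Viability of NCI-H295R after 48 h of treatment (final up to 46 uM) measured through cellular ATP luminescence.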
Potency means the concentration at half of the fitted maximal effect.

Row | SMILES | Potency [1] | Potency [2] | Potency [3] | Potency [4] | Potency [5] | Potency [6] | Potency [7] | Potency [8] | Potency [9] | Potency [10] | Potency [11] | Potency [12] | activity (max response) [11] | Potency [13]
1 | CC[C@@]1(O)C(=O)OCc2c1cc1n(c2=O)Cc2cc3c(CN(C)C)c(O)ccc3nc2-1 | 59.6 nM (active) and 58 nM (active) | 0.0332 µM (active) | 0.526 µM (active) | 0.526 µM (active) | 0.332 µM (active) | 105 nM (active) | 74.3 nM (active) | 74.3 nM (active) | 166 nM (active) | 93.5 nM (active) | 562 nM (active) |  |  | 
2 | COc1cc2c(cc1OC)CC(=O)N(CCCN(C)C[C@H]1Cc3cc(OC)c(OC)cc31)CC2 | inactive | inactive | inactive | inactive | inactive | inactive | inactive | inactive | inactive | inactive |  | inactive | 10.3% | inactive
3 | CC(=O)Oc1ccccc1C(=O)O | inactive | inactive | inactive | inactive | inactive | inactive | inactive | inactive | inactive | inactive |  | inactive | 9.69% and -6.24% | inactive
4 | N=c1ccn2c(n1)O[C@H]1[C@@H](O)[C@@H](CO)O[C@H]12 | 2.95 µM (active) | 3.32 µM (active) | 2.96 µM (active) | 1.48 µM (active) | 1.48 µM (active) | 132 nM (active) | 132 nM (active) | 118 nM (active) | 132 nM (active) | 132 nM (active) |  | 0.0935 µM (active) |  | inactive
5 | NC(=O)NO | inactive | inactive | 4.69 µM (active) | 4.18 µM (active) | 2.96 µM (active) | 9350 nM (active) | 9350 nM (active) | 16600 nM (active) | 3720 nM (active) | 4180 nM (active) |  | 4.18 µM (active) | 10.6% and 4% | inactive
6 | CC(C)C[C@H](NC(=O)[C@H](Cc1ccccc1)NC(=O)c1cnccn1)B(O)O | 0.0132 µM (active) | 9.4 nM (active) and 11.8 nM (active) | 0.0469 µM (active) | 0.0469 µM (active) | 0.0469 µM (active) | 37.2 nM (active) | 37.2 nM (active) | 37.2 nM (active) | 20.9 nM (active) | 18.7 nM (active) | 20.6 nM (active) and 79.4 nM (active) | 0.0166 µM (active) |  | 8.2 nM (active) and 35.5 nM (active)
7 | C[C@H]1[C@@H](OC(=O)CCC(=O)O)O[C@@H]2O[C@@]3(C)CC[C@@H]4[C@H](C)CC[C@@H]1[C@@]24OO3 | 0.934 µM (active) | 1.16 µM (active) | 1.66 µM (active) | 1.32 µM (active) | 2.09 µM (active) | 11800 nM (active) | 6620 nM (active) | 5260 nM (active) | 4690 nM (active) | 3720 nM (active) |  | 4.18 µM (active) |  | 17.8 µM (active)
8 | CCC(=O)NCC[C@@H]1CCc2ccc3c(c21)CCO3 | inactive | inactive | inactive | inactive | inactive | inactive | inactive | inactive | 3320 nM (active) | 5260 nM (active) |  | 5.26 µM (active) | -6.57% | inactive
9 | OCCCNc1cc(-c2ccnc(Nc3cccc(Cl)c3)n2)ccn1 | 82 nM (active) and 83.3 nM (active) | 58 nM (active) and 66.1 nM (active) | 0.187 µM (active) | 0.209 µM (active) | 0.235 µM (active) | 662 nM (active) | 469 nM (active) | 526 nM (active) | 166 nM (active) | 235 nM (active) | 447 nM (active) | 0.209 µM (active) |  | 0.316 µM (active)
10 | COCCCOc1cc(C[C@@H](C[C@H](N)[C@@H](O)C[C@H](C(=O)NCC(C)(C)C(N)=O)C(C)C)C(C)C)ccc1OC | inactive | 168 nM (active) and 5.9 µM (active) | inactive | inactive | inactive | inactive | inactive | inactive | inactive | inactive |  | inactive | 6.05% | inactive
11 | CCc1ccc(OCc2ccccc2C(=O)Nc2ccc3nc(C)cc(N)c3c2)cc1 | 1.66 µM (active) | 2.09 µM (active) | 9.35 µM (active) | 8.33 µM (active) | 3.32 µM (active) | 9350 nM (active) | 14800 nM (active) | 13200 nM (active) | 3720 nM (active) | 10500 nM (active) |  | 10.5 µM (active) |  | 5.62 µM (active)
